Assay results reported in PubChem BioAssay (NCATS).
Results filed as inconclusive are left out. Calls of active or inactive are those of the source. Calls come from the whole dose curve; as a rule, active = well fitted curve in the direction sought with a large enough effect; inconclusive = small, poorly fitted or top-dose-only effect, or another doubt; inactive = no such curve, though single readings can be large or run the other way.

Each compound was assayed against Metallo-beta-lactamase type 2 (Klebsiella pneumoniae) (UniProt C7C422) (assay: qHTS to identify inhibitors of the New Delhi Metallo-beta-lactamase (NDM): assay validation screen against the NCATS LOPAC Collection (AID 1794843;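 for activity change, negative = inhibition: nitrocefin turnover by NDM-1 measured as 485 nm absorbance at plateau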)). Conditions: NDM-1 enzyme, nitrocefin hydrolysis, absorbance 485 nm; series mostly up to 38.4 µM; activity change, negative = inhibition: at the top concentration.
Source text: Assay Submitter (PI): James Inglese Ph.D., Patricia Dranchak Ph.D., Mahesh Aitha Ph.D.
Assay Development and Screening Technology Laboratory (ADST)
National Center for Advancing Translational Sciences (NCATS), Rockville, MD
National Institute of Health (NIH), Bethesda, Maryland
The metallo-beta-lactamases (MBL) are a main antibiotic resistance mechanism evolved by bacteria. There is an urgent clinical need for MBL inhibitors to mitigate this growing threat. To support a machine-based learning study, qHTS has been used to experimentally test inhibitors identified by prediction tools.
PROTOCOL TABLE (as described by Inglese et al., 2007)
SEQUENCE No. (e.g., 1, 2, 3, etc.); […] (e.g., enzyme, Incubation, Reagent, etc.); VALUE; DESCRIPTION
1; NDM-1; 4 uL of 3 nM enzyme in 50 mM HEPES (pH 7.0), 1 uM Zn2SO4, 0.01% Tween20; Use BioRaptr to dispense into Aurora black, clear bottom low base 1536-well plates
2; Compounds; 23 nL; Use Pin Tool (Wako) to transfer DMSO control and library compounds in DMSO
4; Reagent; 2 uL of 50 uM nitrocefin
6; Detector; Absorbance at 485 nm (bandwidth = 5 nm, 25 flashes/well) on Tecan Infinity
NOTES (numbers refer to sequence above)
1; Column 1 of each plate received assay buffer without enzyme and columns 2-48 received enzyme for a final assay concentration of 2 nM.
2; Control plate contained DMSO in columns 1, 2, 3, and 4.
3; Compound interaction with enzyme.
5; Substrate interaction with enzyme, plateau phase of kinetics.
6; Default reader settings were applied for absorbance read at 485 nm, bandwidth = 5 nm, 25 flashes/well.
Inglese J, Shamu CE, Guy RK. 2007. Reporting data from high-throughput screening of small-molecule libraries. Nat Chem Biol. doi:10.1038/nchembio0807-438
Yasgar A, Shinn P, Jadhav A, Auld D, Michael S, Zheng W, Austin CP, Inglese J, Simeonov A. 2008. Compound Management for Quantitative High-Throughput Screening. J Lab Autom 13:79 - 89. doi:10.1016/j.jala.2007.12.004
% is set by controls: 0 for no effect and ±100 for the full control effect; potency is the fitted concentration of half-maximal effect.

Metallo-beta-lactamase type 2 (Klebsiella pneumoniae), sequence (C7C422 whole entry, looked up): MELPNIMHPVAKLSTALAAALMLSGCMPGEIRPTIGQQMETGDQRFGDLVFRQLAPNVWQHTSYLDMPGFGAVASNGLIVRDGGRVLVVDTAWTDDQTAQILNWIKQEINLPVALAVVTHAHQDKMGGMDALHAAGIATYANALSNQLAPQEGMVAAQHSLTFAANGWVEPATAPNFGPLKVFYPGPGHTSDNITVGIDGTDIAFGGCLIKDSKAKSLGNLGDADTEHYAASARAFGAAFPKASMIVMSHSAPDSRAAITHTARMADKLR

Compound | activity change, negative = inhibition | Potency
CCCCCCCCCCCCCCCCCC(=O)OC(CC(=O)O)C[N+](C)(C)C (stereo not given) | -1.25% (inactive) | –
COc1cccc(C(=O)NCCN2CCN(c3ccc(Cl)cc3)CC2)c1 | -0.246% (inactive) | –
C#C[C@]1(O)CC[C@H]2[C@@H]3CCC4=Cc5oncc5CC4(C)[C@H]3CCC21C (stereo not given in full) | -0.462% (inactive) | –
CCNC(=O)[C@H]1O[C@@H](n2cnc3c(N)nc(NCCc4ccc(CCC(=O)O)cc4)nc32)[C@H](O)C1O (stereo not given in full) | -4.85% (inactive) | –
O=C1C(SCCO)=C(SCCO)C(=O)c2ccccc21 | -11.6% (inactive) | –
CN1CCc2cccc3c2C1Cc1ccc(O)c(O)c1-3 (stereo not given) | -3.32% (inactive) | –
O=c1cc(-c2ccccc2)oc2c(O)c(O)ccc12 | -18.4% (inactive) | –
COC(=O)C1=C(C)NC(C)=C(C(=O)OC)C1c1cccc(NC(=O)NCCCN2CCC(c3cccc(OC)c3)CC2)c1 | -0.878% (inactive) | –
O=C(Nc1ccncc1)c1cc([N+](=O)[O-])ccc1Cl | 4.11% (inactive) | –
CN(C)c1ccc(/C=C2\C(=O)Nc3ccccc32)cc1 | 108% (inactive) | –
CC(C)NC[C@H](O)COc1cccc2[nH]ccc12 | 1.83% (inactive) | –
CCCN(CC1CC1)c1nc(C)nc(Nc2c(Cl)cc(Cl)cc2Cl)c1Cl | 6.03% (inactive) | –
C[N+]1(C)C2CC(OC(=O)[C@H](CO)c3ccccc3)CC1C1OC12 (stereo not given in full) | – | inactive
NC(CCCP(=O)(O)O)C(=O)O (stereo not given) | -3.51% (inactive) | –
NC(=O)C1=CN(C2OC(COP(=O)(O)OP(=O)(O)OC[C@H]3O[C@@H](n4cnc5c(N)ncnc54)[C@H](OP(=O)(O)O)[C@@H]3O)C(O)C2O)C=CC1 (stereo not given in full) | -8.45% (inactive) | –
CC1CN(S(=O)(=O)c2cccc3cnccc23)CCN1 (stereo not given) | -8.36% (inactive) | –
O=C(O)CC[C@@H](C(=O)O)N1C(=O)c2ccccc2C1=O | -3.53% (inactive) | –
CCOC(=O)N1CCN(/[N+]([O-])=N/Oc2ccc([N+](=O)[O-])cc2[N+](=O)[O-])CC1 | 1.73% (inactive) | –
O=C(/C=C/c1ccc(O)c(O)c1)OCCc1ccccc1 | 1.73% (inactive) | –
CCN(CC)c1ncnc2c1ncn2[C@@H]1O[C@H](COP(=O)(O)OP(=O)(O)C(Br)(Br)P(=O)(O)O)[C@@H](O)[C@H]1O | -19.1% (inactive) | –

Compound | activity change, negative = inhibition | Potency
CNc1ncnc2c1ncn2[C@@H]1O[C@H](CO)[C@@H](O)[C@H]1O | 11.9% (inactive) | –
Fc1ccc2[nH]c(CN3CCN(c4ccccn4)CC3)cc2c1 | -0.917% (inactive) | –
c1cnc2c(c1)ccc1cccnc12 | – | 20 µM (active)
CN1CCc2ccccc2Cc2[nH]c3ccccc3c2CC1 | 0.888% (inactive) | –
O=C(O)c1cc(=O)c2c(Cl)cc(Cl)cc2[nH]1 | 9.89% (inactive) | –
CC(N)C(=O)OC(C)(C)Cc1ccc(Cl)cc1 (stereo not given) | 0.654% (inactive) | –
CNCC[C@H](Oc1ccc(C(F)(F)F)cc1)c1ccccc1 | -1.29% (inactive) | –
CCCC(CCC)C(=O)OC1CC2CCC(C1)[N+]2(C)C (stereo not given) | 2.53% (inactive) | –
CCNc1nc2c(ncn2[C@H]2C[C@H](O)[C@@H](CO)O2)c(=O)[nH]1 | -4.69% (inactive) | –
CC1OC1P(=O)(O)O (stereo not given) | 0.0495% (inactive) | –
O=C(O)c1cc([N+](=O)[O-])ccc1NCCCc1ccccc1 | -4.45% (inactive) | –
O=C(c1cc(O)c(O)c([N+](=O)[O-])c1)c1ccccc1F | 12.2% (inactive) | –
CC1(C)CCC=[N+]1[O-] | -8.51% (inactive) | –
CCN(CC)CCCCNc1ncc2cc(-c3c(Cl)cccc3Cl)c(NC(=O)NC(C)(C)C)nc2n1 | -7.4% (inactive) | –
Nc1nc(SCc2ccc([N+](=O)[O-])cc2)c2ncn([C@@H]3O[C@H](CO)[C@@H](O)[C@H]3O)c2n1 | 2.92% (inactive) | –
O=C(Nc1ccc2c(c1)CCN(Cc1ncn[nH]1)C2)c1ccccc1-c1ccc(C(F)(F)F)cc1 | -0.94% (inactive) | –
CN(CCCOc1ccc(Cc2ccccc2)cc1)CCC(=O)O | -1.73% (inactive) | –
O=C(/C=C/c1ccc(O)cc1)c1ccc(O)cc1O | 52.7% (inactive) | –
C[N+](C)(C)CCOP(=O)(O)OP(=O)([O-])OC[C@H]1O[C@@H](n2ccc(N)nc2=O)[C@H](O)[C@@H]1O | -0.471% (inactive) | –
Brc1c(Br)c(Br)c2n[nH]nc2c1Br | -4.77% (inactive) | –
